# Results as given in paper PMC10726135, “HNF4α isoforms regulate the circadian balance between carbohydrate and lipid metabolism in the liver”.
# Whole data set: some 18,000 sequences, median “log2 normalized intensity” near 0.36, cut for the highest 2% near 7.3. The list comes from a sample in which the highest values are over-represented; it also holds similar and randomly drawn sequences.
# Biological target: T1, HNF4alpha8 (COS-7 nuclear extract) (Homo sapiens, UniProt P41235-5 1-452)
# T1 sequence: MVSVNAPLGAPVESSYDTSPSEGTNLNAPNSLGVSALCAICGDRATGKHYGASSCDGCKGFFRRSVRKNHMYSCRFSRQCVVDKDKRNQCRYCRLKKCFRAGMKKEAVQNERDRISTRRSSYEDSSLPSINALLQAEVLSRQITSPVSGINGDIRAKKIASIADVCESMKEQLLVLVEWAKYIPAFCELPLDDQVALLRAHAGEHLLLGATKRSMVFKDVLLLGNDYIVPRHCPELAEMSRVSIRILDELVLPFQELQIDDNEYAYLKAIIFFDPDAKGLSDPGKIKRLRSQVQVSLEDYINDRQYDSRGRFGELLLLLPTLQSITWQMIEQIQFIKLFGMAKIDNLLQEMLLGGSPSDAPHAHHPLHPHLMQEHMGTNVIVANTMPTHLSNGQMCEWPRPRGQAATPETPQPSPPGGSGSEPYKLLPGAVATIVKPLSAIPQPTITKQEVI
# Test: protein-binding microarray; COS-7 nuclear extract on double-stranded Agilent 4x180k PBM; binding buffer, salt, pH and temperature not given in the material; high values mean tight binding
# Conditions: chain copies: 2; label: 3' end of strand 1 on the slide; dsDNA, one strand shown
# Method in brief: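 A custom Agilent SurePrint G3 4x180k array, spotted in quadruplicate with ~44,000 test sequences as ~60-nt oligonucleotides made double-stranded, was incubated with nuclear extracts. The extracts came from COS-7 cells transiently transfected by CaPO4 with a human HNF4α isoform expression vector. Bound HNF4α was imaged on an Agilent G2565CA scanner at 2-µm resolution, and the binding signal was taken as Agilent software's background-corrected, normalized gProcessedSignal.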
row,Sequence,binding signal [log2 normalized intensity]
1,TTAACCTCTATTGACCTTCTTATTTGGAGAGCCTAGGGAGATTAGAGTATCGGTCGA,2.41
2,GCTATCTTATCTTTGACCTTACCAGCCCACGCCTAGGGAGATTAGAGTATCGGTCGA,2.94
3,GGAGACCACTGGTGTAAGCTCTGGAGTCCAGCCTAGGGAGATTAGAGTATCGGTCGA,1.64
4,CCTTGACCCTTCCTCCCATTTGCTGCTCTAGCCTAGGGAGATTAGAGTATCGGTCGA,1.81
5,TTAGGAGGATGACAAAGAGCAAGTGACCCTGCCTAGGGAGATTAGAGTATCGGTCGA,4.46
6,AGATGACCTTTGCCCTTGACTTTTTGTGGGGCCTAGGGAGATTAGAGTATCGGTCGA,7.72
7,CTGCCTGCTTGGCCTCTCCACTTGGGTATCGCCTAGGGAGATTAGAGTATCGGTCGA,-0.182
8,AAAACCATTGCAAATTGGATGTTGAACCTCGCCTAGGGAGATTAGAGTATCGGTCGA,4.51
9,AGCCTACCCACCCACACCTCCCCTTTGTTTGCCTAGGGAGATTAGAGTATCGGTCGA,3.22
10,CAAGTTGCAGGGATGGACTTTAATCTCCAAGCCTAGGGAGATTAGAGTATCGGTCGA,5.83
11,AGTATTACCATGTCCTGTGATTAAGGTCAAGCCTAGGGAGATTAGAGTATCGGTCGA,2.96
12,TCCAGTGGACATTGGCCCTTTGACCTTTAAGCCTAGGGAGATTAGAGTATCGGTCGA,8.05
13,GGCTTGATCCCTGAACTTTGCTCCCACCCTGCCTAGGGAGATTAGAGTATCGGTCGA,6.25
14,ATAGTTCAGCCATCAGGTAACATATTGTCCGCCTAGGGAGATTAGAGTATCGGTCGA,1.18
15,CTTGACTTTGGACTTTCAAAAGTTAAGGTCGCCTAGGGAGATTAGAGTATCGGTCGA,3.98
16,CAGGGGTCATCAGATAGATGGTCAGTGAACGCCTAGGGAGATTAGAGTATCGGTCGA,1.88
17,CAGAGACAATGTGAGCAGGTGTGTGGCATCGCCTAGGGAGATTAGAGTATCGGTCGA,0.13
18,GCAGAGCAGTTTAGAGAAAGGGTCAAAGGTGCCTAGGGAGATTAGAGTATCGGTCGA,6.23
19,CTGGACTTTCCTTTGTTGGGAGACTTTTTAGCCTAGGGAGATTAGAGTATCGGTCGA,1.45
20,TTGACCTTCTCTGTTAACCCTTTGCAGCCCGCCTAGGGAGATTAGAGTATCGGTCGA,2.91
21,CCTCCAGCTCTTTTGAACCCAAGGCCAAACGCCTAGGGAGATTAGAGTATCGGTCGA,2.07
22,GTGACGGAGGTGACCTTTGGTTGTCCTTACGCCTAGGGAGATTAGAGTATCGGTCGA,4.94
23,AGCAAACCTGTCTCTCTGCATTCCTCCTGGGCCTAGGGAGATTAGAGTATCGGTCGA,0.684

row,Sequence,binding signal [log2 normalized intensity]
1,TCCATCATTTTTCTCTCTTGGACTCTTGGAGCCTAGGGAGATTAGAGTATCGGTCGA,4.92
2,TCTGATGCCATGATAAGCAGTGTGGACTTTGCCTAGGGAGATTAGAGTATCGGTCGA,7.54
3,CACTGGGCTGATGACCTTTGACTGAGATGGGCCTAGGGAGATTAGAGTATCGGTCGA,5.81
4,CAAAGGTCATAATTTGATCCAGTGTGCAAAGCCTAGGGAGATTAGAGTATCGGTCGA,4.08
5,TGTGGTAATAAGTTGGTGGACGCTGGGGAAGCCTAGGGAGATTAGAGTATCGGTCGA,0.488
6,CTTTTGAGTTTCTACCATAGACCCTGTTGGGCCTAGGGAGATTAGAGTATCGGTCGA,0.898
7,GGCAGGGCCAGATAAAGCAGGTTGTACCTTGCCTAGGGAGATTAGAGTATCGGTCGA,3.15
8,AATGTGTGTTCTGCTGCCATTGGATGGAATGCCTAGGGAGATTAGAGTATCGGTCGA,1.51
9,ATGTGCCCTTTGGACAGAAATATCAGCAAGGCCTAGGGAGATTAGAGTATCGGTCGA,3.43
10,TATGCTCTCTCTCCACCTGGAGGGACTTTGGCCTAGGGAGATTAGAGTATCGGTCGA,3.06
11,AGAGAGTTCTATGGGATGACCTTTGAGCAAGCCTAGGGAGATTAGAGTATCGGTCGA,7.89
12,TGGACTTTGGTCCTGGTCAGACTTGCCACGGCCTAGGGAGATTAGAGTATCGGTCGA,5.42
13,CTAGGCTCCAGGGCACTGCCCTTTGGAACCGCCTAGGGAGATTAGAGTATCGGTCGA,7.42
14,TGTCACACTGGCCTTTGCCCTCGCTGGCGGGCCTAGGGAGATTAGAGTATCGGTCGA,5.25
15,AGCTGCCCTTTGCACATGCCCCTCCCAGGGGCCTAGGGAGATTAGAGTATCGGTCGA,2.81
16,TTCAGGCAGGAATGCTGAACAATTGATTTAGCCTAGGGAGATTAGAGTATCGGTCGA,-0.858
17,GCTAGACTTGGACCAGCTTTTGGAAGGACTGCCTAGGGAGATTAGAGTATCGGTCGA,0.0118
18,CGCCGCCTCTGCCTCTTGACCCCTTGGCCCGCCTAGGGAGATTAGAGTATCGGTCGA,5.9
19,CCCGGACCAGGCCGGGTCACGTGGGTCCAGGCCTAGGGAGATTAGAGTATCGGTCGA,3.63
20,AGGTGCAAAGTACATATTTACTTACCTTTTGCCTAGGGAGATTAGAGTATCGGTCGA,3.68
21,GGGCTGAGGATGAGGACTTTGGTCTTATTAGCCTAGGGAGATTAGAGTATCGGTCGA,4.45
22,TGTGACAGAAGTCATGTCTCATTGCCCCTTGCCTAGGGAGATTAGAGTATCGGTCGA,4.58
23,CCCCCGGCTCTACGCAAGTGGTACCTCCCGGCCTAGGGAGATTAGAGTATCGGTCGA,2.76

row,Sequence,binding signal [log2 normalized intensity]
1,TGATAAAGGGGGCAAAGGGCATGGGCAGCTGCCTAGGGAGATTAGAGTATCGGTCGA,4.41
2,TCTTCTCAGTGTTTTGGGTCCTACAGAACCGCCTAGGGAGATTAGAGTATCGGTCGA,0.643
3,GAGAGTTTTCCTTGGCTGTGCTGCCCTTTGGCCTAGGGAGATTAGAGTATCGGTCGA,4.01
4,GAACAGCAAGACTTTGGCCCTGCAGACTTTGCCTAGGGAGATTAGAGTATCGGTCGA,3.02
5,GGAGACCTGAAACTAGACCAAGAAGACTTTGCCTAGGGAGATTAGAGTATCGGTCGA,-0.267
6,TCAGACAAGTTGCAGGGATGGACTTTAATCGCCTAGGGAGATTAGAGTATCGGTCGA,7.17
7,CCCCCAAGGCATGGGACCTTTGCCCTTCTTGCCTAGGGAGATTAGAGTATCGGTCGA,6.71
8,GGTTCAAAGGTCATTTCTGCTTGCAACCAAGCCTAGGGAGATTAGAGTATCGGTCGA,5.81
9,ATAGCAAAAGTGACCTTTGCTCCAGTTCCCGCCTAGGGAGATTAGAGTATCGGTCGA,8.52
10,CAAAATATCTCACTCCCACACTGGTAACCTGCCTAGGGAGATTAGAGTATCGGTCGA,0.32
11,ATTGTGAAACGTTTGAATTCTTGCCTATCCGCCTAGGGAGATTAGAGTATCGGTCGA,-0.841
12,GCACATGGCATGATCCCTGACTCATAGCTCGCCTAGGGAGATTAGAGTATCGGTCGA,-0.946
13,CCGTCCTGTCCTGGACTTTCCTTTGTTGGGGCCTAGGGAGATTAGAGTATCGGTCGA,2.84
14,GACATAAATCACATTGTTAGCATAGCCTATGCCTAGGGAGATTAGAGTATCGGTCGA,-0.813
15,CCTCGAGGCAACCTTTGACCTGGTACTATGGCCTAGGGAGATTAGAGTATCGGTCGA,6.8
16,TTTGGAGTTTGACCTGGAGCCAGGGCCTTTGCCTAGGGAGATTAGAGTATCGGTCGA,3.92
17,CCTCCAGCTACTCACTCTTCCCAAATAGGTGCCTAGGGAGATTAGAGTATCGGTCGA,-0.273
18,CTGTACACTTACAAGTGTACAAAGGTCACTGCCTAGGGAGATTAGAGTATCGGTCGA,8.53
19,TGAATTCTGCAGCAGATGGCCAGCCTTTGGGCCTAGGGAGATTAGAGTATCGGTCGA,-0.939
20,GTGGGTGCCAAACAAAAAGGGCAAAGGTCAGCCTAGGGAGATTAGAGTATCGGTCGA,8.84
21,GAGGAGTGAGAACAGACAAAATTAAGTGATGCCTAGGGAGATTAGAGTATCGGTCGA,-0.842
22,TGCCATGATAAGCAGTGTGGACTTTTTCCTGCCTAGGGAGATTAGAGTATCGGTCGA,3.69
23,GATACAACGGTTCAAAGGACAGACTTTGGAGCCTAGGGAGATTAGAGTATCGGTCGA,4.08

row,Sequence,binding signal [log2 normalized intensity]
1,TCTTTAGGCCAAACAAAAATATGGACTTTGGCCTAGGGAGATTAGAGTATCGGTCGA,6.57
2,TGCTCTCAGCACACTCTGGTACCATGGATGGCCTAGGGAGATTAGAGTATCGGTCGA,0.953
3,GAACTGAAAGAGACCTTTGACATCACCTAAGCCTAGGGAGATTAGAGTATCGGTCGA,2.77
4,GCTCTAGACATCGACCTTTGTGGGCTTCAGGCCTAGGGAGATTAGAGTATCGGTCGA,3.19
5,CGTGGGCATGCCTCCCAGAGCATTGTTTATGCCTAGGGAGATTAGAGTATCGGTCGA,-0.764
6,TCTTATTTACCGAAATGTGGGTGAGGCTGTGCCTAGGGAGATTAGAGTATCGGTCGA,1.67
7,GATAACATCTGGACTTTACACAGACCTTTAGCCTAGGGAGATTAGAGTATCGGTCGA,4.07
8,GGGCAGCAAACCTACCTGAACTTTGCCCCAGCCTAGGGAGATTAGAGTATCGGTCGA,8.83
9,TTCTTTTTGAAGCAAAGCCTTTGAGCAGATGCCTAGGGAGATTAGAGTATCGGTCGA,0.807
10,AAAGTCCAACACAGAAGCCTTTTGTTCTTTGCCTAGGGAGATTAGAGTATCGGTCGA,2.15
11,CCCCCAGTGGAATGTGCCCTTTGACCTCTCGCCTAGGGAGATTAGAGTATCGGTCGA,10.3
12,GGTCAGCAATGTGGACTTTGTCCTGTGGGCGCCTAGGGAGATTAGAGTATCGGTCGA,8.67
13,ATATCCCTGAGAGGCCAGTTTGACCTTTGCGCCTAGGGAGATTAGAGTATCGGTCGA,8.82
14,CAAAAATGATACCCCAGAGTACAGCACTTTGCCTAGGGAGATTAGAGTATCGGTCGA,1.2
15,TGAATATGTACATGGACTTTGAACCAAGATGCCTAGGGAGATTAGAGTATCGGTCGA,8.87
16,GCCATGGACTGCTGACCTTTGAACCCTGAGGCCTAGGGAGATTAGAGTATCGGTCGA,10.3
17,CAGAAGCAATCACAAGGAATGCCCTTATCTGCCTAGGGAGATTAGAGTATCGGTCGA,2.11
18,AGGGAATTTCTAGGTTTGATCTTTGCCCTAGCCTAGGGAGATTAGAGTATCGGTCGA,7.66
19,GCCACCCTCCTCTCTGGGTCAAAGGTCATCGCCTAGGGAGATTAGAGTATCGGTCGA,10.2
20,GCAACCTTTGCTCTCCCTCCTCTCTGAGCAGCCTAGGGAGATTAGAGTATCGGTCGA,2.28
21,CTGGTGTAGTGGGGAGGGCATGGACTTTGGGCCTAGGGAGATTAGAGTATCGGTCGA,6.38
22,GGAATGACCTTTGATATTTGTGCCTAGTGGGCCTAGGGAGATTAGAGTATCGGTCGA,5.39
23,GGTTGCACTCTGGTGCCCTCTGAGTGTTTGGCCTAGGGAGATTAGAGTATCGGTCGA,2.54
